High-throughput results: PubChem, Broad Institute
NSD2 inh = inhibitors of human NSD2 methyltransferase; 44,000 tested, 0.07% active; AID 624260; inhibition, % at 12.5 µM; NSD2-SET H3K36me1 DELFIA fluorescence, biochemical; in the data active = inhibition above about 54%, passing the limit was not always enough;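 also: inhibitors reduce the monomethyl H3K36 fluorescence signal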
Numbers without * were called inactive. The full list was thinned out, with hits kept by preference.

SMILES | NSD2 inh
COc1ccc(NC(=O)Nc2ccc3c(c2)CC(=O)N([C@@H](C)CO)C[C@H](C)[C@H](CN(C)C(=O)NC(C)C)O3)cc1 | 2.7
CC1=CC(=O)CC2C1(C)CCC(C)C2(C)CCC(C)CC(=O)O (configuration not stated) | 8.0
C[C@H]1CN([C@@H](C)CO)C(=O)Cc2cc(NC(=O)Nc3cccc4ccccc34)ccc2O[C@@H]1CN(C)S(=O)(=O)c1ccccc1 | -10.7
CCCN(C)C[C@@H]1Oc2cc(-c3ccccc3C)ccc2S(=O)(=O)N([C@H](C)CO)C[C@@H]1C | 1.2
C[C@H]1CN([C@@H](C)CO)S(=O)(=O)c2ccc(/C=C/c3ccccc3)cc2O[C@H]1CN(C)C(=O)CN1CCOCC1 | -2.8
CCN(CC)CCOc1ccc(/C(=C(\Cl)c2ccccc2)c2ccccc2)cc1 | 1.7
COc1ccc(S(=O)(=O)N(C)C[C@@H]2OCCCC[C@@H](C)Oc3ccc(NC(=O)NC(C)C)cc3C(=O)N([C@H](C)CO)C[C@H]2C)cc1 | -5.7
C[C@@H]1CN([C@@H](C)CO)C(=O)c2cc(NS(C)(=O)=O)ccc2O[C@@H](C)CCCCO[C@@H]1CN(C)S(=O)(=O)c1ccccc1 | -3.0
Cc1noc(C)c1NC(=O)N(C)C[C@H]1Oc2ccc(NC(=O)Nc3cccc4ccccc34)cc2CC(=O)N([C@@H](C)CO)C[C@@H]1C | -7.0
COc1cc(O[C@@H]2O[C@H](CO)[C@@H](O)[C@H](O)[C@H]2O)cc(OC)c1OC | -1.2
C[C@@H]1CN([C@@H](C)CO)C(=O)Cc2cc(NC(=O)Nc3cccc4ccccc34)ccc2O[C@H]1CN(C)C(=O)Nc1ccc(F)cc1 | 1.9
C[C@@H]1CN([C@H](C)CO)C(=O)c2cccc(NS(=O)(=O)c3ccc(Cl)cc3)c2O[C@H]1CN(C)Cc1ccncc1 | 2.2
COC(=O)C1=CO[C@@H](O[C@@H]2O[C@H](CO)[C@@H](O)[C@H](O)[C@H]2O)[C@H]2[C@@H]1[C@H](OC(C)=O)C[C@]2(C)O | 2.1
COc1ccc(S(=O)(=O)N(C)C[C@H]2OCCCC[C@H](C)Oc3ccc(NS(=O)(=O)c4cn(C)cn4)cc3C(=O)N([C@H](C)CO)C[C@H]2C)cc1 | -3.0
COC(=O)C1=COC(OC2OC(CO)C(O)C(O)C2O)C2C1C=CC2(O)CO (configuration not stated) | 60.2*
O=C(N[C@H]1CC[C@@H](CC(=O)N2CCc3ccccc3C2)O[C@H]1CO)C1CCC1 | -2.7
COc1ccc(-c2ccc3c(c2)O[C@H](CN(C)C(C)=O)[C@@H](C)CN([C@H](C)CO)S3(=O)=O)cc1 | 7.6
C[C@H]1CN([C@@H](C)CO)C(=O)Cc2cc(NC(=O)CCC(F)(F)F)ccc2O[C@@H]1CN(C)C(=O)Nc1cccc2ccccc12 | -2.5
CCC(=O)N(C)C[C@@H]1Oc2cc(C#Cc3ccccc3)ccc2S(=O)(=O)N([C@@H](C)CO)C[C@H]1C | 5.1
C[C@@H]1CN([C@@H](C)CO)S(=O)(=O)c2ccc(/C=C/c3ccccc3)cc2O[C@H]1CN(C)Cc1cncnc1 | 1.4
C[C@H]1CN([C@@H](C)CO)C(=O)CCCn2nncc2CO[C@H]1CN(C)Cc1ccc(C(F)(F)F)cc1 | -2.0
Cc1cc(-c2ccc(N=Nc3cc(S(=O)(=O)O)c4ccccc4c3N)c(C)c2)ccc1N=Nc1cc(S(=O)(=O)O)c2ccccc2c1N | 91.6*
